FMDV inh = High Throughput Screening for Foot and Mouth Disease Virus Antivirals. Potency, µM (top dose mostly 57.9 µM), inactives show at the highest dose activity change, negative = inhibition, actives largely listed as inhibitors. hit rate 1.2% among 410,000. FMDV antiviral cell-based qHTS; calls by dose curve; tested in HEK293T cells; note: read-out not given here; nearly all actives have a fitted effect of over 45% in size
Vaccinia mCherry = qHTS for Stage-Specific Inhibitors of Vaccinia Orthopoxvirus: mCherry Reporter Primary qHTS | Vaccinia virus mCherry reporter infection, fluorescence | Potency, µM (doses to about 36.5 µM), without a hit: at the highest dose activity change, negative = inhibition, most hits filed as inhibitors | hit rate 0.63% among 310,000; calls by dose curve; tested in A549 cells; note: nearly all actives have a fitted effect of over 35% in size
Marburg entry inh = qHTS for inhibitors of binding or entry into cells for Marburg Virus; Marburg virus pseudotyped entry inhibition, cell reporter; Potency, µM (highest dose often 37.8 µM), for the others: at the top dose activity change, negative = inhibition, actives largely listed as inhibitors; hit rate 1.8% among 300,000; AID 540276, 2011; calls by dose curve; tested in HEK293 cells
Lassa entry inh = qHTS for Inhibitors of binding or entry into cells for Lassa Virus; AID 540256, 2011; Lassa virus pseudotype entry inhibition, cell reporter; hit rate 1.2% among 300,000; Potency, µM (highest dose often 37.9 µM), inactives show at the highest dose activity change, negative = inhibition, usual class: inhibitors; calls by dose curve; tested in HEK293 cells; note: nearly all actives have a fitted effect of over 50% in size
VACV Venus inh = qHTS for Stage-Specific Inhibitors of Vaccinia Orthopoxvirus: Venus Reporter Primary qHTS; Vaccinia virus Venus reporter expression, fluorescence; Potency, µM (series often up to 36.5 µM), for inactives: at the highest dose activity change, negative = inhibition, actives largely listed as inhibitors; hit rate 0.46% among 330,000; calls by dose curve; tested in A549 cells; note: nearly all actives have a fitted effect of over 30% in size
The depositor's hits bear a star; i = inactive; ? = inconclusive; . = no result given; ! = not active in a repeat; [ ] = remark or other dose. Sampled rows, rich in hits. Any-hit rate of the full collection: about 3.2%. % is set by controls: 0 for no effect and ±100 for the full control effect; potency is the fitted concentration of half-maximal effect.

SMILES	FMDV inh	Vaccinia mCherry	Marburg entry inh	Lassa entry inh	VACV Venus inh
O=[N+]([O-])c1ccc(NN=Cc2ccccc2O)nc1	65.1%	?	?	?	?
COc1cc(N2CN=c3s/c(=C\c4ccccn4)c(=O)n3C2)cc(OC)c1OC	0.7%	-9.2%	-1.2%	6.7%	-5.7%
CN(C(=O)OC(C)(C)C)c1ccc(-c2nc3ccccc3s2)cc1	100µM*	.	.	.	.
CC1=Nc2cc(C(=O)NCCCOC(C)C)ccc2Sc2ccc(C)cc21	14.9%	?	?	?	?
CCCC(C(=O)NC1CCCC1)N(C(=O)Cn1nnc(-c2ccc(C)o2)n1)C1CCCC1 (configuration not stated)	-12.7%	.	25.9µM*	?	.
CCn1c(SCC(=O)N/N=C/c2ccc(C)o2)nnc1-c1ccc(C)cc1	0.0%	i	7.0%	-3.7%	-17.2%
NC(N)=N/N=C/c1ccc(N(c2ccccc2)c2ccccc2)cc1	31.6µM*	?	.	.	10µM*
Cc1ccc(CN2CCOc3ccc(CN4CCN(CCO)CC4)cc3C2)s1	-5.1%	-1.0%	.	.	-3.4%
CC1CCN(c2nc(CN3CCCCC3)nc3scc(-c4ccccc4)c23)CC1	31.6µM*	-24.1%	?	?	-15.3%
Cc1ccc(-n2nnnc2SCC(=O)c2cc(C)n(-c3cc(C)on3)c2C)c(C)c1	.	?	-12.6%	1.46µM*	-15.4%
CC(C)(C)c1ccc(O[C@@H]2[C@H](O)CO[C@@H]2/C=C/C#Cc2ccccc2)cc1	.	.	-15.8%[14.2 µM]	.	.
Cc1ccc(C(=O)c2c(C)oc3c2C(=O)C(=O)c2ccccc2-3)cc1	?	.	7.94µM*	7.08µM*	?
COc1ccccc1NC(=O)Nc1ccc(Cl)c(S(=O)(=O)Nc2ccccc2OC)c1	3.9%	-8.0%	?	?	-6.7%
CC(C)(C)c1ccc(C(=O)N2CCC(=O)N(C(COCc3ccccc3)Cc3ccccc3)CC2)cc1 (configuration not stated)	?	-23.9%	?	8.2µM*	?
C[C@@H]1[C@H](c2ccccc2)OCCS(=O)(=O)N1Cc1ccccc1Br	.	-10.0%	.	.	-28.0%
COc1c(-c2coc3cc4c(cc3c2=O)CC(OC(C)=O)C(C)(C)O4)ccc2c1C=CC(C)(C)O2 (configuration not stated)	?	-4.1%	.	.	-3.4%
Cc1sc2ncnc(NCc3ccccc3)c2c1C	28.2µM*	.	-27.4%	-23.3%	?
CCN(Cc1ccc2c(c1)OCCO2)C(=O)CSc1nc(C)nc2sc(C)c(C)c12	31.6µM*	.	.	.	.
O=C1C(C(=O)N(c2ccccc2)C2CCCCC2)C=NC2SCCN12 (configuration not stated)	.	.	16.2%	.	.
O=C(c1ccc2c(c1)N(Cc1ccccc1)C(=O)c1ccccc1S2(=O)=O)N1CCN(c2ccccn2)CC1	7.8%	-10.6%	3.55µM*	?	-1.6%
Cn1c(=O)c2c(nc(N3CCN(c4ccccn4)CC3)n2Cc2ccccc2Cl)n(C)c1=O	6.6%	.	?	20.6µM*	.
CC(=O)CC1OC(=O)C(Br)=C1NCc1ccccc1 (configuration not stated)	.	i	18.3µM*	?	-8.2%
CCN(CC)CCN1C(=O)c2cccc3cc(N)cc(c23)C1=O	?	?	10µM*	-23.7%	?
O=C(COC(=O)Cc1ccc(-c2ccccc2)cc1)NCc1ccccc1	-5.6%	.	2.5%	-9.4%	.
CC(C)c1oc(=O)cc2c1[C@@H](O)[C@H]1OC(=O)[C@@]3(C)CC[C@@H](O)[C@@]2(C)C13 (some centres not stated)	?	?	?	?	3.98µM*
SMILES	FMDV inh	Vaccinia mCherry	Marburg entry inh	Lassa entry inh	VACV Venus inh
Cc1ccc(S(=O)(=O)N2CCN(c3nc(-n4cccn4)nc4ccccc34)CC2)cc1	.	-8.8%	.	.	-7.9%
CCOC(=O)c1c(C)oc2ncnc(N3CCN(c4ccc(C)cc4C)CC3)c12	?	3.9%	-12.7%[46.1 µM]	3.8%[46.1 µM]	3.5%
Cc1ccc2nc(Cl)c3nnnn3c2c1	12.6µM*	i	1.7%[46.1 µM]	0.9%[46.1 µM]	-1.5%
C(=C\c1ccccc1)/CN1CCN(C(c2ccccc2)c2ccccc2)CC1	0.0%	i	20.6µM*!	14.6µM*!	-25.3%
Cc1ccc(Cn2c(=N)c(C(=O)NCc3ccco3)cc3c(=O)n4ccccc4nc32)cc1	-1.5%	11.4%	12.6µM*	?	11.4%
COc1cc(C=NNc2ncnc3c2cnn3C(C)C)ccc1O	.	.	.	12.5µM*	.
COc1ccc(-c2cc(-c3nc4ccccn4c3NCc3ccccc3)ccc2OC)cc1	3.55µM*	?	.	.	11.2µM*
Cc1ccsc1/C=N/NC(=O)c1cc(-c2ccncc2)nc2ccccc12	-19.5%	?	0.581µM*	?	?
CCO[C@H]1[C@H](NC(=O)c2cccnc2)c2ccccc2C12CCN(C(=O)c1cc(C)n(C)n1)CC2	4.4%	-13.9%	.	.	-7.0%
COc1ccc(N(CC(=O)N2CCN(c3ccc(F)cc3)CC2)S(=O)(=O)c2c(C)noc2C)cc1	-25.2%	-5.0%	0.3%[46.1 µM]	-14.3%[46.1 µM]	-2.2%
C[C@@H]1CC[C@H]2C(=O)N(Cc3cccc([N+](=O)[O-])c3)C[C@H](O)CN2[C@@H]1c1cccc(Br)c1	.	.	-10.0%[14.2 µM]	6.9%[14.3 µM]	.
Cc1cccc(COCC(Cc2ccccc2)N2CCN(C(=O)c3cccc(C)c3)CCC2=O)c1 (configuration not stated)	-17.4%	-15.7%	-39.1%	7.31µM*	-27.3%
O=C(OCCN1C(=O)c2cccc3c(N4CCOCC4)ccc(c23)C1=O)c1ccccc1Cl	?	i	7.08µM*	?	-11.0%
Cc1c(C)c2c(c(C)c1O)CC[C@@](C)(CCC[C@H](C)CCC[C@H](C)CCCC(C)C)O2	-19.4%	-1.6%	.	.	-17.7%
O=C(/C=C/c1ccc(O)cc1)c1ccc(NC2=C(N3CCCCC3)C(=O)c3ccccc3C2=O)cc1	?	1.41µM*	?	?	?
O=C(C1CCN(S(=O)(=O)c2ccc3ccccc3c2)CC1)N1CCN(c2ncccn2)CC1	28.2µM*	-5.1%	?	?	-3.4%
COc1cc(CNC2CCCCCCC2)cc(Br)c1OCC#N	0.0%	-1.1%	11.6µM*	-16.6%	-29.4%
C=C1C(=O)[C@]23C[C@H]1CCC2[C@@]1(C)C(C[C@@H]3O)[C@](C)(C(=O)O)C[C@H](O)[C@@H]1O (some centres not stated)	-11.1%	12.8%	.	.	1.0%
OC(c1ccccc1)(c1ccccc1)c1nccc2ccccc12	-22.3%	-22.9%	-13.8%	?	-5.0%
CCOC(=O)c1sc(Nc2ccccc2Cl)nc1C	51.8%	.	.	.	.
COc1cccc(-c2csc(N3CCN(C(=S)Nc4cccc(Cl)c4)CC3)n2)c1	.	i	?	?	?
COc1ccc(N2CCn3c2nc2c3c(=O)n(CCc3ccccc3)c(=O)n2C)c(OC)c1	.	.	1.9%	.	.
Cc1ccc(NC(=O)c2ccc(CNS(=O)(=O)c3ccc4c(c3)C(C)(C)C(=O)N4C)cc2)cc1F	25.1µM*	?	.	-12.8%[46.1 µM]	-23.2%
C=CCN1C(=O)/C(=C\c2ccc(N3CCOCC3)o2)C(=O)NC1=S	-11.5%	i	-3.4%	-4.2%	31.7%
Cc1ccc(OCCC(=O)OCC(=O)c2ccc3c(c2)NC(=O)CO3)cc1	-4.9%	.	.	.	.
CCCC(=O)N1CCN(c2ccc(NC(=O)c3ccc([N+](=O)[O-])o3)cc2)CC1	-20.5%	10µM*	?	?	10µM*
